Measured values from PubChem BioAssay (NCI).
This is part of a sample that, as a whole, favours compounds with a hit. Of some 83,000 tested, about 20% had one in any assay.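 Compound tested at a single concentration for 48 hours in 96-well plates; a percent growth value below 10 was scored as active.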 A number with no mark means an inactive call. The source made the active and inactive calls.

Key:
Test in all cases: NCI-60 one-dose screen, 48 h (100 = growth as untreated, 0 = no growth, -100 = all killed)
Settings in all cases: 10 µM unless noted
HT29 colon = test system: HT29 colon
SNB-75 CNS = test system: SNB-75 CNS
SNB-19 CNS = test system: SNB-19 CNS
U251 CNS = test system: U251 CNS
PC-3 prostate = test system: PC-3 prostate
SK-MEL-5 melanoma = test system: SK-MEL-5 melanoma
UACC-62 melanoma = test system: UACC-62 melanoma
LOX IMVI melanoma = test system: LOX IMVI melanoma
SK-MEL-28 melanoma = test system: SK-MEL-28 melanoma

| SMILES | growth (HT29 colon) | growth (SNB-75 CNS) | growth (SNB-19 CNS) | growth (U251 CNS) | growth (PC-3 prostate) | growth (SK-MEL-5 melanoma) | growth (UACC-62 melanoma) | growth (LOX IMVI melanoma) | growth (SK-MEL-28 melanoma) |
| --- | --- | --- | --- | --- | --- | --- | --- | --- | --- |
| O=C(Nc1ccc(-c2ccc3c(c2)NC(=O)/C3=C\c2ccc[nH]2)cc1)Nc1ccc(Cl)c(Cl)c1 | 10.7% | 52.1% | 67.5% | 21.9% | 64.7% | 74.7% | 42.4% | 26.2% | 64.2% |
| CC(C)C[C@H](NC(=O)[C@@H]1CCCCCCCCCCC(=O)N[C@@H](CC(=O)N2CCC[C@@H]2C2CCCC2)C(=O)N1)B(O)O | -18% (active) |  | 6.18% (active) | -50.7% (active) |  | -92% (active) | -86.8% (active) | -93.3% (active) | -5.72% (active) |
| CC(=O)Nc1ccc(S(=O)(=O)Nc2ccc(-c3ccc4c(c3)NC(=O)/C4=C\c3ccc[nH]3)cc2)cc1 | 118% | 108% | 73% | 89.2% | 91.4% | 92.6% | 68.7% | 85.2% | 83.6% |
| O=C(Nc1ccc(Br)cc1)Nc1ccc(-c2ccc3c(c2)NC(=O)/C3=C\c2ccc[nH]2)cc1 | 23.1% | 59.2% |  | 39.5% | 52.6% | 33.1% | 24.7% | 25.6% | 57.5% |
| COc1ccccc1NC(=O)N/N=C/c1c[nH]c2ccccc12 | 4.72% (active) | 20.8% | 40.6% | 20% | 35.2% | 4.48% (active) | 20.3% | -51.2% (active) | 44.2% |
| Oc1ccc(Cl)c(Nc2ncnc3c2cnn3CC(Cl)c2ccc(Br)cc2)c1 (configuration not stated) | 57.2% | 3.71% (active) | 57.4% | 53.5% | 44.5% | 48.8% | 55.6% | 0.654% (active) | 78.4% |
| Fc1ccc(F)c(CNc2nc(SCCN3CCOCC3)nc3c2cnn3CC(Cl)c2ccc(Br)cc2)c1 (configuration not stated) | -49.7% (active) | 56.3% | 42.2% | 26.7% | 25.2% | -12.9% (active) | -1.48% (active) | -7.7% (active) | 32.3% |
| O=C(NNC(=O)c1ccc(OCc2nc3ccc(Cl)cc3[nH]2)cc1)Nc1ccc(Cl)c(Cl)c1 | 67.2% | 111% | 20.2% | -1.4% (active) | 63.3% | 56.5% | 62.7% | 40% | 8.8% (active) |
| CCC(=O)c1cc(C(=O)OC)c2ccc3c4ccccc4ccc3n12 | 73.3% | 47% | 66.9% | 21.9% | 92.6% | 93.8% | 89.6% | 77.9% | 99.6% |
| CCOc1ccc2[nH]c(=O)c(C(c3nnnn3CC3CCCO3)N3CCN(Cc4ccccc4)CC3)cc2c1 (configuration not stated) | 117% | -22.2% (active) | 38.5% | 60.9% | 94% | 104% | 76.3% | 87.2% | 101% |
| O=c1[nH]c2ccccc2cc1CSc1ccccc1Nc1nccc(-c2ccc3c(c2)OCO3)n1 | 94.4% | 9.83% (active) | 63.1% | 51.3% | 79.2% | 87.2% | 68.5% | 76.5% | 83% |
| Cn1cc(-c2cc(N)n3nc(-c4c[nH]c5ccccc45)cc3n2)c2cc(Cl)ccc21 | -51.4% (active) | -14.7% (active) | -91.1% (active) | -94.7% (active) | -27.2% (active) | -97.6% (active) | -76.9% (active) | -82.5% (active) | -90.2% (active) |
| CC1=C(C(=O)OC(C)C)C(c2ccc(O)cc2)NC(=O)N1 (configuration not stated) | 107% | 115% | 95% | 103% | 92.1% | 107% | 95.4% | 98% | 112% |
| COc1c(F)ccc(C(=O)Nc2ccc3nc(NC(=O)C4CCCN(S(=O)(=O)c5ccc(C(C)(C)C)cc5)C4)sc3c2)c1F (configuration not stated) | 55.4% | 66.4% | 78.2% | 58.8% | 45.8% | 66.5% | 55.9% | 43.9% | 81.3% |
| COc1c2c(c(Br)c3c1C(CCc1ccccc1)N(C)CC3)OCO2 (configuration not stated) | 16.5% | 63.8% | 36.8% | 43.3% | 41.3% | 25.3% | 16.3% | 6% (active) | 19.2% |
| O=c1ccc(Cn2c(C(F)(F)F)cc3c(Cl)ncnc32)c[nH]1 | 78.1% | 13.1% | 47.4% | 98.5% |  | 6.31% (active) | 19.3% | -61.8% (active) | 40.8% |
| O=CNc1ccc(-n2cnc3cc(-c4ccc(O)cc4)ccc32)cc1 | 111% | 59.3% | 88.5% | 84.6% | 88.1% | 79.4% | 99.2% | 93.7% | 92.9% |
| COc1ccc2[nH]c(=O)cc(-n3ncc(C(=O)/C=C/c4cc(OC)c(OC)c(OC)c4)c3C)c2c1 | -27.4% (active) | 32.2% | 19.8% | -67.4% (active) | 7.18% (active) | -93.9% (active) | -69.5% (active) | -85.6% (active) | -77.1% (active) |
| Cc1cccc(C)c1Nc1nnc(-c2c[nH]c3ccccc23)o1 | 104% | 88% | 97.5% | 95.6% | 76.3% | 94.1% | 83.2% | 83.9% | 105% |
